Data as given in PubChem BioAssay (EPA / NIEHS).
Several values for one entry are separate records, joined by “and”; a condition that tells them apart may be missing. Equal entries are not always repeated. Some structures have more than one record in an assay (separate samples or runs), and their calls can disagree. Activity calls are given as the source filed them. Rule for the calls: active = hit-call score of the fitted dose curve at least 0.9, where 1 is the maximum; inactive = score below 0.9.

Assay: BSK_LPS_PGE2: BioMAP Diversity Plus: LPS Assay for Prostaglandin E2 (PGE2) Biomarker Activity (AID 2283082)
Details: primary human HUVEC with PBMC; actives raise or lower the signal
Description: BSK_LPS is a cell-based, multiplexed-readout assay that uses umbilical vein endothelium and peripheral blood mononuclear cells, a human vascular primary cell co-culture, with measurements taken at 24 hours after chemical dosing in a 96-well plate.BSK_LPS_PGE2 is an assay component measured in the BSK_LPS assay. It measures PGE2 antibody related to regulation of gene expression using ELISA technology.Data from the assay component BSK_LPS_PGE2 was analyzed into 1 assay endpoint. This assay endpoint, BSK_LPS_PGE2, was analyzed with bidirectional fitting relative to DMSO as the negative control and baseline of activity. Using a type of binding reporter, gain or loss-of-signal activity can be used to understand changes in the signaling as they relate to the gene PTGER2. Furthermore, this assay endpoint can be referred to as a primary readout, because this assay has produced multiple assay endpoints where this one serves a signaling function. To generalize the intended target to other relatable targets, this assay endpoint is annotated to the gpcr intended target family, where the subfamily is rhodopsin-like receptor.
The levels of cell surface (or secreted, indicated by the prefix "s") biomarker endpoints were measured by ELISA. Overt cytotoxicity to cells in confluent adherent cultures (all systems other than the BT system) was assessed by measuring total protein levels using sulforhodamine B (SRB) staining in parallel cultures at the time of biomarker measurements, indicated as SRB endpoints. For proliferation assays for adherent cell types, individual cell types are cultured at sub-confluence and relative cell numbers quantified by SRB staining at time points optimized for each system (48 h: 3C and CASM3C systems; 72 h: BT and HDF3CGF systems; 96 h: SAg system). SRB was performed by staining cells with 0.1% SRB after fixation with 10% TCA and reading wells at 560 nm.Viability and proliferation of PBMC (T cells) was quantified by Alamar Blue reduction for the SAg and BT systems. For PBMC viability (referred to as PBMC Cytotoxicity within the assay endpoint names), cells were plated (75,000/well in a 96-well plate) and then chemical samples added for 1 h before addition of activators, SEB and TSST-1 (20 ng/mL final concentration each). Cells were incubated for 90 h. Then, Alamar Blue (20 uL/well) (Invitrogen, Cat DAL1100) was added for 6 h, and the plates were read with a fluorescence microplate reader at 546/580 nm (excitation/emission). For PBMC proliferation, cells were plated and activated as above but incubated for only 16 h prior to addition of Alamar Blue. Plates were read after 6 h.

Structure (SMILES)	outcome	AC50
CN(C)Cc1cc(C(C)(C)C)c(O)c(C(C)(C)C)c1	inactive	
CCCCC(CC)COC(=O)C=Cc1ccc(OC)cc1 (stereo not drawn)	inactive	
Cc1c(C(N)=O)cc([N+](=O)[O-])cc1[N+](=O)[O-]	inactive	
COc1cc(CNC(=O)CCCC/C=C/C(C)C)ccc1O		4.62 µM (active) and 2.9 µM (active)
OC(C(F)(F)F)(C(F)(F)F)C(O)(C(F)(F)F)C(F)(F)F		7.65 µM (active) and 6.88 µM (active)
COc1ccccc1Oc1c(NS(=O)(=O)c2ccc(C(C)(C)C)cc2)nc(-c2ncccn2)nc1OCCO	inactive	
CC[N+](CC)(CC(=O)Nc1c(C)cccc1C)Cc1ccccc1 (tested in a mixture with another compound)	inactive	
Oc1cccc2ccccc12	inactive	
Cc1cccnc1	inactive	
CC[N+](CC)(CC(=O)Nc1c(C)cccc1C)Cc1ccccc1	inactive	
CCC(C)=NO	inactive	
COC(=O)/C=C\C(=O)OC	inactive	
Sc1nc2ccccc2s1	inactive	
C1CN(CCOCCN2CCOCC2)CCO1	inactive	
CCCCCCCCCCCCCCCCCC[N+](C)(C)C	inactive	
COc1ccc(C(=O)c2ccccc2O)c(O)c1		6.03 µM (active)
CCCCCCC(O)CCCCCCCCCCC(=O)OC (stereo not drawn)		1.73 µM (active)
CC(C)CC(=O)CC(C)CC(C)C (stereo not drawn)	inactive	
O=[N+]([O-])c1cc(S(=O)(=O)Nc2ccccc2)ccc1Nc1ccccc1	inactive	28.9 µM (active)
CN(C)CCC(c1ccc(Cl)cc1)c1ccccn1 (stereo not drawn)	inactive	
CCC[Si](OC(C)=O)(OC(C)=O)OC(C)=O	inactive	
CCCCCCCCCC/C=C/C1CC(=O)OC1=O (stereo not drawn)	inactive	
CN(C)c1ccc(C(c2ccccc2)c2ccc(N(C)C)cc2)cc1	inactive	
O=C(C(=O)c1ccccc1)c1ccccc1	inactive	
CC(C)C1OCCN1CCOC(=O)NCCCCCCNC(=O)OCCN1CCOC1C(C)C (stereo not drawn)	inactive	
CCCCCCCCCCC1CO1 (stereo not drawn)	inactive	
Cc1cc(-n2nc3ccc(Cl)cc3n2)c(O)c(C(C)(C)C)c1	inactive	
